The record followed here is PubChem BioAssay.

Test [1] in a line: antimalarial activity against Dd2 strain (AID 2302;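 active = growth inhibition above 50% at the single 2 µM test dose, taken to imply half-maximal potency below 2 µM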;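 also: 0% = DMSO untreated growth and 100% = chloroquine plus artemisinin killed control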). Particulars: P. falciparum Dd2 in RBCs, LDH growth readout, 72 h; at 2 µM; stronger effect = higher value.
Test [2] is described as follows: HepG2 cytotoxicity, primary screen, cytotoxicity control for P. falciparum antimalarial project, cell-based, ATP luminescence (AID 2303;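 active = inhibition above 50%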;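 also: 0% = DMSO wells and 100% = digitonin-killed cells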). The conditions noted are these: HepG2 viability, 24-48 h, at 10 µM, stronger effect = higher value.
Test [3] concerns the target L-lactate dehydrogenase (Plasmodium falciparum (isolate CDC / Honduras)) (UniProt Q27743). Briefly: PfLDH activity inhibition – cell lysate, 3D7 strain, counter-screen for P. falciparum growth inhibition project (AID 2304).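 Also: 0% = vehicle and 100% = reference inhibitor.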 Particulars: P. falciparum 3D7 crude extract, LDH APAD/NBT absorbance; at 2 µM; stronger effect = higher value.
Test [4] in a line: inhibition of 3D7 malaria parasite growth – strain 3D7 (AID 2306).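 Also: 0% = DMSO wells and 100% = chloroquine plus artemisinin control wells.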 The conditions noted are these: P. falciparum 3D7 erythrocytic growth, LDH absorbance, 72 h; at 2 µM; stronger effect = higher value.
Test [5] addresses Calcium-dependent protein kinase 1 (Plasmodium falciparum (isolate 3D7)) (UniProt P62344). Briefly: PfCDPK1 kinase inhibitors, biochemical, TCAMS library (AID 1159585; cut-off not given, nearly all actives have IC50 up to about 0.98 µM;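 also: inhibitors leave more ATP so luminescence rises with inhibition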). The conditions noted are these: recombinant PfCDPK1, Kinase-Glo ATP depletion luminescence.
Test [6] concerns the target Plasmodium falciparum protein kinase 6 (PK6, PF3D7_1337100) (UniProt Q8IDW1). Briefly: PfPK6 kinase inhibitors, biochemical, TCAMS library (AID 1159586). Particulars: recombinant PfPK6, Kinase-Glo ATP depletion luminescence.
Test [7] addresses Protein kinase 7 (PK7), Plasmodium falciparum 3D7 (PF3D7_0213400) (UniProt Q7YTF7). As to the kind of experiment: inhibition of Plasmodium PK7 catalytic activity – biochemical, TCAMS antimalarial set, Kinase-Glo luminescence (AID 1159587). The conditions noted are these: recombinant PfPK7, Kinase-Glo ATP depletion luminescence. (In Kinase-Glo more light means more ATP remaining.)

Test [8] deals with Calcium-dependent protein kinase 4 (Plasmodium falciparum (isolate 3D7)) (UniProt Q8IBS5). Briefly: PfCDPK4 kinase inhibitors, biochemical, TCAMS library (AID 1159588; cut-off not given, nearly all actives have IC50 up to about 0.91 µM). The conditions noted are these: recombinant PfCDPK4, Kinase-Glo ATP depletion luminescence.
Sequence of Calcium-dependent protein kinase 4 (Plasmodium falciparum (isolate 3D7)) (Q8IBS5 whole entry, looked up): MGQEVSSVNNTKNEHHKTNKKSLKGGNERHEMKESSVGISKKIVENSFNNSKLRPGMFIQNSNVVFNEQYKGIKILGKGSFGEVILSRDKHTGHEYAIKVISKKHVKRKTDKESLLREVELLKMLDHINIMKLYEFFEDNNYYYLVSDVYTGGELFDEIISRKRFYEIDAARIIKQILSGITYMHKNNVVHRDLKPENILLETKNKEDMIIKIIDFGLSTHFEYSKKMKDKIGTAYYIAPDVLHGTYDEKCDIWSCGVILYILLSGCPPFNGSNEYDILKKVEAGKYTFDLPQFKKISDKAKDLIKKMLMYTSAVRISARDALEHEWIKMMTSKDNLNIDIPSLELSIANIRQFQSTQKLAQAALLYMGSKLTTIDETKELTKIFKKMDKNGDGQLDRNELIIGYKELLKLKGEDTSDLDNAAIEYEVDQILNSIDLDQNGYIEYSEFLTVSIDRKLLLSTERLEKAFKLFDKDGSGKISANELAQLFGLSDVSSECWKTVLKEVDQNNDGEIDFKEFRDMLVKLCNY

A number with no mark means an inactive call. For some of these results: Measured potencies and affinities stand elsewhere. The source made the active and inactive calls. Unless noted, no rule for the calls is given here.

Sequence of L-lactate dehydrogenase (Plasmodium falciparum (isolate CDC / Honduras)) (Q27743 whole entry, looked up): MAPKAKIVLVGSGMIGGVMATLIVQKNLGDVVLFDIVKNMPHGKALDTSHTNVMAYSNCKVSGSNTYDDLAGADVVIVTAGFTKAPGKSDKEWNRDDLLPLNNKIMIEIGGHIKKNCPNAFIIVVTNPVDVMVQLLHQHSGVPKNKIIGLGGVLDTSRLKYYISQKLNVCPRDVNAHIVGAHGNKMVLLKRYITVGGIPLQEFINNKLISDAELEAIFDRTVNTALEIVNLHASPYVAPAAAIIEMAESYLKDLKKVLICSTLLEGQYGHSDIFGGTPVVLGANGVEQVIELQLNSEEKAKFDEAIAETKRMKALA
Sequence of Protein kinase 7 (PK7), Plasmodium falciparum 3D7 (PF3D7_0213400) (Q7YTF7 1-343): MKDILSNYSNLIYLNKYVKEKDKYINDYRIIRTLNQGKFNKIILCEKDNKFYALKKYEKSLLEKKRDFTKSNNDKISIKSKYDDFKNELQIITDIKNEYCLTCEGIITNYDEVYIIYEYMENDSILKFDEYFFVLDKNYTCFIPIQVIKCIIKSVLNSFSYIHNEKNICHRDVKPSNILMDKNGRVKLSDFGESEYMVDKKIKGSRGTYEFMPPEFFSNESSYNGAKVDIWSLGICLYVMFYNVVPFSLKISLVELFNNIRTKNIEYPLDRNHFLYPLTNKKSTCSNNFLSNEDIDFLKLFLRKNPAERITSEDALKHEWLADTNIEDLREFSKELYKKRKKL
Sequence of Calcium-dependent protein kinase 1 (Plasmodium falciparum (isolate 3D7)) (P62344 whole entry, looked up): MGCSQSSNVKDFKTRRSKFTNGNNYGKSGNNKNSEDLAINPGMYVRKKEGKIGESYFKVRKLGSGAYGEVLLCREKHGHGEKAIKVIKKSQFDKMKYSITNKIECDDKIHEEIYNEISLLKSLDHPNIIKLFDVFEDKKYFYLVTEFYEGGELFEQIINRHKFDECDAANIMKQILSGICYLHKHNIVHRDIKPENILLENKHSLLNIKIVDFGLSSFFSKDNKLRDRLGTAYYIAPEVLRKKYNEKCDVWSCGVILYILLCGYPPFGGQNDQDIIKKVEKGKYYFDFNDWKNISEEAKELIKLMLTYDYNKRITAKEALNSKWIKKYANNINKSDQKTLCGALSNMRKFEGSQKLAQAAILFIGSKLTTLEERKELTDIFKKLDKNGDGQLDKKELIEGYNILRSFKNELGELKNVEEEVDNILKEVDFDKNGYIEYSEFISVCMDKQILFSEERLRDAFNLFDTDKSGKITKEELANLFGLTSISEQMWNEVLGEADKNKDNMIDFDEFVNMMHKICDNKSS
Sequence of Plasmodium falciparum protein kinase 6 (PK6, PF3D7_1337100) (Q8IDW1 1-305): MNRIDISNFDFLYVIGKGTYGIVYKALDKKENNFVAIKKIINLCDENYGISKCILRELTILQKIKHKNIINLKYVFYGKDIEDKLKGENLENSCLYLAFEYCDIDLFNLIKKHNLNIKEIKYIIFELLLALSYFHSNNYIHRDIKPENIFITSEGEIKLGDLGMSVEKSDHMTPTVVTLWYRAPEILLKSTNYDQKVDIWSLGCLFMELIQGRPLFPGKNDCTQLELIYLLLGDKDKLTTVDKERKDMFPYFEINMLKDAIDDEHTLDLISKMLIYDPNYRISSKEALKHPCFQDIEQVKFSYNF

Consider `O=C(/C=C/c1ccc(Cl)c(Cl)c1)NCCCCN1CCC(c2c[nH]c3ccccc23)CC1`, for which the growth inhibition in test [1] was 11%; in test [4], 91% (active). The values for the inhibition in test [2] and in test [3] were 57% (active) and -2%, respectively. Besides, the result in test [5], in test [6], in test [7] and in test [8] was inactive.

Regarding `O=S(=O)(NCCN1CCCC1)c1ccc(-c2cccc(CNC3Cc4ccccc4C3)c2)cc1`, the figures for the growth inhibition in test [1] and in test [4] were 57% (active) and 99% (active), respectively. Moreover, the inhibition in test [2] was 55% (active); in test [3], -6%. Also, the result in test [5], in test [6], in test [7] and in test [8] was inactive.

`CCN(CCCN1CCCCC1)c1cc(C)nc(Nc2ccc(C(C)C)cc2)n1`: the figures for the growth inhibition in test [1] and in test [4] were 51% (active) and 100% (active), respectively. The inhibition was 34% in test [2] and 2% in test [3]. The result in test [5], in test [6], in test [7] and in test [8] was inactive.

As to `COc1ccc(CC(=O)NC(CCCN2CCC3(CC2)OCc2ccccc23)c2ccc(Cl)c(Cl)c2)cc1` (stereo not given), the values for the growth inhibition in test [1] and in test [4] were 53% (active) and 83% (active), respectively. In addition, the results for the inhibition in test [2] and in test [3] were 40% and 5%, respectively. Besides, the result in test [5], in test [6], in test [7] and in test [8] was inactive.

Take `O=C(Nc1ccc(Oc2cccnc2)cc1)C1CCN(Cc2cc(Cl)ccc2O)CC1`: the values for the growth inhibition in test [1] and in test [4] were 1% and 83% (active), respectively. The results for the inhibition in test [2] and in test [3] were 37% and -2%, respectively. Besides, the outcome in test [5], in test [6], in test [7] and in test [8] was inactive.

On to `CC(C)(C)c1ccc(Cn2c(=N)n(CC(=O)c3ccc(-c4ccccc4)cc3)c3ccccc32)cc1`, for which the growth inhibition in test [1] is 50% (active); in test [4], 98% (active). Besides, the inhibition in test [2] is 63% (active); in test [3], -5%. In addition, the outcome in test [5], in test [6], in test [7] and in test [8] was inactive.

For `OCCN1CCN(Cc2ccc(-c3ccc(-c4nc5ccccc5[nH]4)cc3)cc2)CC1`, the results for the growth inhibition in test [1] and in test [4] were 58% (active) and 100% (active), respectively. Besides, the inhibition in test [2] was 6%; in test [3], -1%. The result in test [5], in test [6], in test [7] and in test [8] was inactive.

For `COc1ccc2nccc(NC(=O)N3CCC(NCc4cc5ccccc5[nH]4)CC3)c2n1`, the growth inhibition in test [1] is 29%; in test [4] it was 85% (active). Moreover, the inhibition in test [2] is 27%; in test [3], -5%. For the same compound, the result in test [5], in test [6], in test [7] and in test [8] was inactive.

Regarding `NC1=NC(c2ccccc2)(c2ccccc2)C(=O)N1CCOc1ccccc1`, the growth inhibition in test [1] is 57% (active); in test [4] it was 90% (active). For the same compound, the results for the inhibition in test [2] and in test [3] were 42% and 0%, respectively. Moreover, the outcome in test [5], in test [6], in test [7] and in test [8] was inactive.

With `COc1cccc(-c2cc(C(F)(F)F)n3ncc(C(=O)Nc4cc(Cl)ccc4O)c3n2)c1`, the growth inhibition in test [1] and in test [4] was 99% (active) in each case. The inhibition was -9% in test [2] and 5% in test [3]. The result in test [5], in test [6], in test [7] and in test [8] was inactive.

For the compound `COc1ccc2nccc([C@@H](O)CN3CCC(NCCOc4ccccc4[N+](=O)[O-])CC3)c2c1`, the growth inhibition in test [1] is 98% (active); in test [4], 100% (active). For the same compound, the values for the inhibition in test [2] and in test [3] were 4% and -2%, respectively. Also, the result in test [5], in test [6], in test [7] and in test [8] was inactive.

Take `Cc1cc(N[C@@H](Cc2ccccc2)C(=O)NC2CCCC2)nc(NCCc2ccc(F)cc2)n1`: the growth inhibition is 61% (active) in test [1] and 100% (active) in test [4]. The inhibition was 21% in test [2] and -2% in test [3]. The outcome in test [5], in test [6], in test [7] and in test [8] was inactive.

As to `Cc1cc(N(C)C)nc(Nc2ccc(NC(=O)C3CCCCC3)cc2)n1`, the figures for the growth inhibition in test [1] and in test [4] were 68% (active) and 101% (active), respectively. Further, the inhibition in test [2] is 3%; in test [3] it was -1%. The outcome in test [5], in test [6], in test [7] and in test [8] was inactive.

For `C=CCOc1cccc2c1CCN(CCN1CCC(NC(=O)c3ccc(-c4ccc(Cl)cc4)cc3)CC1)C2`, the growth inhibition in test [1] is 22%; in test [4] it was 93% (active). For the same compound, the inhibition in test [2] was 35%; in test [3], -2%. Besides, the outcome in test [5], in test [6], in test [7] and in test [8] was inactive.

For `NCC1CCCN1Cc1cccc(-c2ccc(-c3nc4ccc(C(F)(F)F)cc4[nH]3)s2)c1` (stereo not given), the growth inhibition in test [1] is 96% (active); in test [4] it was 102% (active). Also, the inhibition in test [2] is 17%; in test [3], -3%. Further, the outcome in test [5], in test [6], in test [7] and in test [8] was inactive.

On to `Cc1cc(NCCc2ccccc2)nc(/N=C(\N)Nc2ccccc2Cl)n1`, for which the growth inhibition in test [1] is 7%; in test [4], 100% (active). For the same compound, the inhibition was 20% in test [2] and -8% in test [3]. Moreover, the outcome in test [5], in test [6], in test [7] and in test [8] was inactive.

As for `Cc1cccc2[nH]c(-c3ccc(-c4cccc(NC(=O)c5cnccc5C(F)(F)F)c4)cc3)nc12`, the growth inhibition in test [1] was 13%; in test [4] it was 84% (active). Moreover, the inhibition is 25% in test [2] and 0% in test [3]. Besides, the outcome in test [5], in test [6], in test [7] and in test [8] was inactive.

Consider `COc1cc(NC(=O)CCCCCCCCN2CCN(C)CC2)c2ncccc2c1`, for which the growth inhibition in test [1] is 36%; in test [4], 82% (active). Further, the inhibition was 8% in test [2] and -1% in test [3]. Besides, the result in test [5], in test [6], in test [7] and in test [8] was inactive.

Regarding `C=CCOc1ccc(C(=O)Nc2nonc2-c2ccc(OC)c(OC)c2)cc1`, the growth inhibition in test [1] was 91% (active); in test [4], 100% (active). The values for the inhibition in test [2] and in test [3] were 2% and -5%, respectively. The outcome in test [5], in test [6], in test [7] and in test [8] was inactive.

On to `CN1CCN(CCCNCc2cccc(-c3ccc(CNCCc4ccccc4)cc3)c2)CC1`, for which the growth inhibition in test [1] was 20%; in test [4], 100% (active). In addition, the values for the inhibition in test [2] and in test [3] were 36% and -9%, respectively. The outcome in test [5], in test [6], in test [7] and in test [8] was inactive.

What is called inhibition is the drop in the measured response relative to a control, in per cent.
